# According to PubChem BioAssay AID504332 (National Center for Advancing Translational Sciences (NCATS), 2011):
# The campaign covered roughly 350,000 compounds. About 31,000 (8.9%) were called active. Roughly 15% stayed inconclusive and do not appear here. This excerpt belongs to a sample that is enriched for actives. Unmarked numbers belong to inactive results. Calls follow the shape of the dose curve; as a rule, active = well fitted inhibition curve with a large enough effect; inconclusive = small, poorly fitted or top-dose-only effect; inactive = no such curve, though single readings can be large or run the other way.
# Target: Histone-lysine N-methyltransferase EHMT2 (Homo sapiens) (UniProt Q96KQ7)
# Assay: qHTS Assay for Inhibitors of Histone Lysine Methyltransferase G9a; also: nearly all actives have a fitted effect of over 75% in size
# Settings: G9a H3K9 monomethylation, AlphaScreen, 2 h; series mostly up to 59 µM; activity, negative = inhibition: at the top concentration
# Source text: Methylated lysines, on the N-terminal tails of histone proteins serve as epigenetic markers to recruit factors that can then modify local chromatin structure to lead to functional consequences. G9a and other members of the SUV39 family of the SET domain-containing superfamily of histone lysine methyltransferases (HMT) have been identified to specifically methylate Lys9 of histone H3 (H3K9). G9a catalyzes the mono- and di-methylation of H3K9 in mammalian euchromatic regions, where the resulting H3K9me2 is indicative of transcriptional repression. […] The inhibition of G9a will result in transcriptional activation and work synergistically with DNA methyltransferase and histone deacetylase inhibitors, to kill cancer cells. This qHTS assay for identification of G9a inhibitors is a chemiluminescence based AlphaScreen (PerkinElmer). Methylation of biotinylated-histone peptide is measured through specific antibody-based detection, in conjunction with streptavidin-coated donor and anti-IgG antibody-coated acceptor beads. The method is particularly well suited for detection of inhibitors acting by the desired histone peptide competitive mechanism and is applicable to testing other HMTs. Although AlphaScreen has significant advantages with its utility in a variety of epigenetic target assays, the primary screening data provided in this deposition should be used with caution due to the prevalence of screening artifacts. An AlphaScreen counterscreen is highly recommended to be run against any putative actives to eliminate non specific artifacts. Alternatively, one can use other AlphaScreen assays in PubChem to filter out promiscuous hits. Quinn et al. A chemiluminescence-based method for identification of histone lysine methyltransferase inhibitors. Mol Biosyst 6(5): 782-8. 2010. PMID: 20567762 [2] Baell,Holloway. New substructure filters for removal of pan assay interference compounds (PAINS) from screening libraries and for their exclusion in bioassays. J Med Chem. 53(7):2719-40. 2010. PMID: 20131845 NIH Molecular Libraries Probe Production Network [MLPCN] NIH Chemical Genomics Center [NCGC] Structural Genomics Consortium (SGC) NIH Grant: 5U54 MH084681-02
# To each well of a 1,536w plate, 2ul of HMT enzyme (final 20nM) were added, using a nanoliter dispenser. The G9a- and GLP-inhibitor BIX-01294 (CID: 25150857) are used as an intraplate control, with a 16-point titration in duplicate. A Kalypsys pin-tool transferred 23nl of library compound solution in DMSO to each well. Following a 15 min incubation of enzyme with compounds at room temperature, 1ul mixture of b-H3K9 peptide substrate (final 500nM) and SAM cofactor (final 20uM) were added. Reactions were allowed to proceed at room temperature for 2 hours. Methylated b-H3K9 peptide product was detected with 0.5 ug/mL rabbit polyclonal anti-monomethyl histone H3K9 antibody (Abcam Inc., Cambridge, MA) and 20 ug/mL each streptavidin-coated donor and anti-rabbit IgG acceptor AlphaScreen beads. Antibody and beads were added in a 1ul dispense, for a final volume of 4ul, and plates were incubated, protected from the light, for 10 min at room temperature. Microplates were then read on an EnVision multilabel plate reader using the 1,536 plate HTS AlphaScreen aperture (excitation time 80 ms, measurement time 240 ms).
# % is scaled to controls: 0 for no effect and ±100 for the full control effect; potency is read from the fitted curve at half-maximal effect.
# Histone-lysine N-methyltransferase EHMT2 (Homo sapiens), sequence (Q96KQ7 913-1193 limits assumed): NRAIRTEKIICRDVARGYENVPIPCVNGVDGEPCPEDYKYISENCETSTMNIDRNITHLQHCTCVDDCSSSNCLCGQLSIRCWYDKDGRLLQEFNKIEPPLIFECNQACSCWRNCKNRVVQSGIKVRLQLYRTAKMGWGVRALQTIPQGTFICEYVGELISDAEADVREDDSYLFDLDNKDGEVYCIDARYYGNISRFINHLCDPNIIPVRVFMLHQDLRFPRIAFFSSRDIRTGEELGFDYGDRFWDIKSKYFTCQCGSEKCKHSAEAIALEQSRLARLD
SMILES,"activity, negative = inhibition",Potency
O=S1(=O)CCN2C(=N1)SC1=C2CCN(Cc2ccccc2)C1,–,20 µM (active)
CCCCCN(C(=O)CCC(=O)OCC(=O)NC1CCC(C)CC1)c1c(N)n(CCCC)c(=O)[nH]c1=O (stereo not drawn),6.8% [at 0.501 µM],–
Cc1ccc(CN2CCC(CNC(=O)c3cnn(-c4ccc(C)cc4)c3C3CCN(C(=O)OC(C)(C)C)CC3)CC2)cc1,-16.3%,–
NS(=O)(=O)c1ccc(CCNC(=O)CN2C(=O)c3ccccc3S2(=O)=O)cc1,-0.171% [at 102 µM],–
Cc1nn(-c2ccccc2)c2c1C(c1ccc(F)cc1)C(C#N)=C(N)O2 (stereo not drawn),–,50.1 µM (active)
CCNC(=S)NNC(=O)C1CCN(Cc2ccccc2)CC1,2.28% [at 102 µM],–
O=C(O)c1ccccc1-c1ccccc1C(=O)Nc1cccc2ccccc12,8.04%,–
Cc1ccc(C)c(N2CCN(CCCNC(=O)Nc3ccc(Cl)cc3)CC2)c1,-40.9%,–
Cc1c(C)c2ccc(OCC(=O)N3CCC(C(=O)O)CC3)c(C)c2oc1=O,-7.73% [at 102 µM],–
O=C(COC(=O)Cc1c[nH]c2ccccc12)NCCc1ccccc1,-36.1% [at 102 µM],–
Cn1c(=O)c2cn(-c3cccc4ccccc34)cc2n(C)c1=O,5.87% [at 2.33 µM],–
O=C(CSc1ncc(CO)n1Cc1ccc(F)cc1)NCc1ccco1,-3.33%,–
Cc1ccc(NC(=O)Nc2sc3nc4n(c(=O)c3c2C)CCC(C)CC4)c(Cl)c1 (stereo not drawn),31.6%,–
O=C(c1ccc(Br)cc1)N(Cc1cccs1)c1ccc(F)cc1,65%,–
O=C1c2cccc3cccc(c23)N1CN1CCN(c2ccccn2)CC1,4.2%,–
C=CCn1c(COc2cccc3cccnc23)nnc1SCC(=O)OC,-28.7%,–
CCCCCn1c(CCNC(=O)c2ccc(F)cc2)nc2ccccc21,5.58%,–
O=C(C1CCN(S(=O)(=O)c2cnc[nH]2)CC1)N1CCN(Cc2ccc3c(c2)OCO3)CC1,-12% [at 12.7 µM],–
CO[C@H]1[C@@H]2C=CO[C@@H](O[C@H]3O[C@@H](CO)[C@H](O)[C@@H](O)[C@@H]3O)[C@@H]2[C@@]2(CO)O[C@@H]12,-4.51% [at 2.33 µM],–
C=CCN(C(=O)Nc1ccc2c(c1)nc(C)n2C)c1ccccc1,10.6% [at 12.7 µM],–
O=C(c1ccccc1F)N1CCN(S(=O)(=O)c2ccc(Br)cc2)CC1,27% [at 102 µM],–
Cc1ccc(S(=O)(=O)N[C@@H](Cc2ccccc2)C(=O)N2CCC(C(=O)N[C@H](C(=O)O)C(C)O)CC2)cc1 (stereo partly drawn),1.01% [at 102 µM],–
O=[N+]([O-])c1ccc(N/N=C2/CCCCC2c2ccccn2)c([N+](=O)[O-])c1 (stereo not drawn),–,10 µM (active)
N[C@@H](Cc1ccccc1)C(=O)N1CCOCC1,11.6% [at 2.33 µM],–

SMILES,"activity, negative = inhibition",Potency
CNC(=S)N1N=C(c2ccccc2)CC1c1ccc(Br)cc1 (stereo not drawn),-5.86% [at 102 µM],–
O=C(Nc1ccc(Cl)cc1)C1c2cccc[n+]2CC(=O)N1Cc1ccc2c(c1)OCO2 (stereo not drawn),–,22.4 µM (active)
C#CCOCCOCCOCCNc1nc(N2CCN(C(=O)Cn3cc(CCCCN)nn3)CC2)nc(N2CCN(C(=O)[C@H](CCCCN)n3cc(CCC(=O)O)nn3)CC2)n1,5.8% [at 2.33 µM],–
COc1ccc(Cn2ccnc2SCC(=O)NCc2ccco2)cc1,1.84%,–
O=C(NCCCc1ccccc1)c1ccc2c(c1)sc1nc(-c3ccc(F)cc3)cn12,-17.8%,–
CCOc1ccc(N(CC)S(=O)(=O)N2CCCC(C(=O)NCc3ccc(Cl)cc3)C2)cc1 (stereo not drawn),3.08%,–
COC(=O)c1ccc(Sc2ccc(F)cc2)c(N)c1,–,28.2 µM (active)
Cc1ccccc1CS(=O)(=O)CC1Nc2ccc(C(=O)NCc3ccc(Cl)cc3)cc2NC1=O (stereo not drawn),–,10 µM (active)
N#Cc1ccc(N2Cc3ccccc3/C2=N/C(=O)Nc2ccc(Cl)cc2)cc1,3.53%,–
COc1ccc(Cl)cc1NC(=O)CCC(=O)c1ccc(C)cc1,0.463%,–
Cc1cccc(N2CCN(C(=O)c3cccc(N4C(=O)C5C6C=CC(C6)C5C4=O)c3)CC2)c1C (stereo not drawn),-4.69% [at 102 µM],–
C/C(=N/Nc1nc(-c2ccccc2)c(CC(=O)O)s1)c1ccccc1,–,1.78 µM (active)
N#Cc1cccc(CSc2ncnc(N)n2)c1,-30.5% [at 2.33 µM],–
CCn1c(SCC(=O)Nc2ccc3c(c2)OCCO3)nnc1C(C)C,-11.6% [at 102 µM],–
CC(=O)Nc1ccc(NC(=O)CSc2nnc(C3CC3)n2-c2ccccc2)cc1,5.42% [at 2.33 µM],–
COCCCNCCOCCOc1ccc(Cl)cc1Br,–,10 µM (active)
O=C(Nc1ncccc1O)c1ccc(C(=O)c2ccccc2)cc1,-9.21% [at 0.501 µM],–
COc1cccc(CC(=O)Nc2ccc(-c3csc(C)n3)cc2)c1,-3.28%,–
Cc1ccc(Cl)cc1NC(=O)CCS(=O)(=O)c1ccc(Br)s1,-47.7%,–
O=C(/C=C(O)/C=C/c1ccc(O)cc1)/C=C/c1ccc(O)cc1,1.18% [at 0.501 µM],–
O=C(CN1C(=O)COc2ccccc21)Nc1ccc(F)cc1,–,31.6 µM (active)
CC1CCN(C(=O)CCNC(=O)c2ccccc2)CC1,8.2% [at 102 µM],–
CC1=C(c2ccc(Cl)cc2)S(=O)(=O)N=C1N1CCN(c2cc(C)ccc2C)CC1,-4.09%,–
COc1cccc(Cn2c(CNS(=O)(=O)c3ccc(Cl)s3)nc3cccnc32)c1,17.3%,–
